# From PMC11062922 (Nature Chemical Biology, 2023)
# Read-outs that look alike come from different tables or passages of the source.
# Columns and labels:
# Design in all cases: species or system human, MV4-11 + K-562 + COLO205 + SK-N-BE2 + OVCAR-8
# PIP4K2C = details: read-out: apparent Kd, n = 1
# STK4 = details: read-out: apparent Kd, n = 1
# ATM = details: read-out: apparent Kd, n = 1
# AURKA = details: read-out: apparent Kd, n = 1
# TNK1 = details: read-out: apparent Kd; compound concentrations: 100 nM and 1000 nM (sheet 'Samples'), CATDS: 5.9117233589801498E-2; n = 1
# CSNK1D = details: read-out: apparent Kd, n = 1
# MAPK9 = details: read-out: apparent Kd, n = 1
# PRKAG2 = details: read-out: apparent Kd, n = 1
# CHEK1 = details: read-out: apparent Kd, n = 1
# MARK3 = details: read-out: apparent Kd, n = 1
# RPS6KA4 = details: read-out: apparent Kd, n = 1
# CDK16 = details: read-out: apparent Kd, n = 1
# MAPK10 = details: read-out: apparent Kd, n = 1
# CAMKK2 = details: read-out: apparent Kd; compound concentrations: 100 nM and 1000 nM (sheet 'Samples'), CATDS: 1.8078594286366201E-2; n = 1
# [1] = compound concentrations:100 nM and 1000 nM (sheet 'Samples')
compound,measurement,setting,value
CS(=O)(=O)Nc1ccc(-c2ccnc3[nH]ccc23)cc1 [GSK993273A],potency estimated from few doses,PIP4K2C; [1],482 nM
Cc1cccc(Nc2nc(N[C@H]3CCNC3)ncc2C(N)=O)c1.Cl [GSK2197149A],potency estimated from few doses,STK4; [1],1490 nM
CNCc1ccc(-c2cc(-c3nc(-c4ccc(S(=O)(=O)C(C)C)cc4)cnc3N)on2)cc1 [VE-822],potency estimated from few doses,ATM; [1],13.5 nM
same,potency estimated from few doses,PIP4K2C; [1],186 nM
CN(c1ccc(NC(=O)NCCN2CCOCC2)cc1)c1ccnc(Nc2ccc(CS(C)(=O)=O)cc2)n1.Cl [GW830365A],potency estimated from few doses,"AURKA; compound concentrations: 100 nM and 1000 nM (sheet 'Samples'), CATDS: 7.5652675544933198E-2",444 nM
same,potency estimated from few doses,TNK1,792 nM
c1ccc(-c2n[nH]cc2Nc2ccnc3ccccc23)nc1 [GW694077X],potency estimated from few doses,"CSNK1D; compound concentrations: 100 nM and 1000 nM (sheet 'Samples'), CATDS: 2.5323353021981399E-2",1390 nM
same,potency estimated from few doses,"MAPK9; compound concentrations: 100 nM and 1000 nM (sheet 'Samples'), CATDS: 2.3391396830632599E-2",1900 nM
CNc1cc(-c2ccc3c(N)n[nH]c3c2)nc(N)n1 [GSK2224810A],potency estimated from few doses,PRKAG2; [1],1090 nM
O=C(O)C(F)(F)F.O=c1[nH]ccc2nc(N[C@@H]3CCNC3)nc(Nc3cc(Cl)cc(Cl)c3)c12 [GSK2188764A],potency estimated from few doses,CHEK1; [1],711 nM
same,potency estimated from few doses,MARK3; [1],153 nM
same,potency estimated from few doses,PRKAG2; [1],632 nM
same,potency estimated from few doses,RPS6KA4; [1],472 nM
same,potency estimated from few doses,STK4; [1],913 nM
COc1cc[nH]c1/C=C1\C(=O)Nc2ccc(F)c(C#CC3(O)CCNCC3)c21.Cl [RO0282986-001],potency estimated from few doses,"CDK16; compound concentrations: 100 nM and 1000 nM (sheet 'Samples'), CATDS: 3.6317667749827198E-2",71.4 nM
same,potency estimated from few doses,"MAPK10; compound concentrations: 100 nM and 1000 nM (sheet 'Samples'), CATDS: 9.5486825617733494E-3",1600 nM
same,potency estimated from few doses,"MAPK9; compound concentrations: 100 nM and 1000 nM (sheet 'Samples'), CATDS: 1.5639148944551099E-2",359 nM
same,potency estimated from few doses,"MARK3; compound concentrations: 100 nM and 1000 nM (sheet 'Samples'), CATDS: 1.4968914388982501E-2",398 nM
same,potency estimated from few doses,"RPS6KA4; compound concentrations: 100 nM and 1000 nM (sheet 'Samples'), CATDS: 2.8007008589504299E-2",111 nM
same,potency estimated from few doses,"STK4; compound concentrations: 100 nM and 1000 nM (sheet 'Samples'), CATDS: 1.59534503193824E-2",343 nM
COc1cc(Nc2nccc(N3CCC(NC(=O)c4cccc(NC(C)=O)c4)C3)n2)cc(OC)c1OC (centres unmarked) [GSK1379754A],potency estimated from few doses,"PIP4K2C; compound concentrations: 100 nM and 1000 nM (sheet 'Samples'), CATDS: 7.8975813686716995E-2",2090 nM
CCn1c(-c2cccnc2O)nc2cnccc21 [SB-736715],potency estimated from few doses,"ATM; compound concentrations: 100 nM and 1000 nM (sheet 'Samples'), CATDS: 6.3051453748071404E-2",146 nM
same,potency estimated from few doses,"CDK16; compound concentrations: 100 nM and 1000 nM (sheet 'Samples'), CATDS: 1.2342830833646699E-2",2030 nM
same,potency estimated from few doses,"MAPK9; compound concentrations: 100 nM and 1000 nM (sheet 'Samples'), CATDS: 1.25360352526476E-2",1950 nM
same,potency estimated from few doses,"PIP4K2C; compound concentrations: 100 nM and 1000 nM (sheet 'Samples'), CATDS: 1.9889508399788002E-2",761 nM
same,potency estimated from few doses,"PRKAG2; compound concentrations: 100 nM and 1000 nM (sheet 'Samples'), CATDS: 1.6059828940045699E-2",1130 nM
same,potency estimated from few doses,"STK4; compound concentrations: 100 nM and 1000 nM (sheet 'Samples'), CATDS: 1.39715497774644E-2",1510 nM
c1cnn2ncc(-c3ccnc(Nc4ccc5c(c4)OCCO5)n3)c2c1 [GW806290X],potency estimated from few doses,"CDK16; compound concentrations: 100 nM and 1000 nM (sheet 'Samples'), CATDS: 2.45493373786023E-2",989 nM
same,potency estimated from few doses,"CSNK1D; compound concentrations: 100 nM and 1000 nM (sheet 'Samples'), CATDS: 2.68711493268559E-2",761 nM
same,potency estimated from few doses,"MAPK10; compound concentrations: 100 nM and 1000 nM (sheet 'Samples'), CATDS: 2.29064571505532E-2",1230 nM
same,potency estimated from few doses,"MAPK9; compound concentrations: 100 nM and 1000 nM (sheet 'Samples'), CATDS: 2.34417692705663E-2",1140 nM
same,potency estimated from few doses,"PIP4K2C; compound concentrations: 100 nM and 1000 nM (sheet 'Samples'), CATDS: 7.0230989511161995E-2",96.8 nM
O=C(O)C(F)(F)F.O=c1[nH]ccc2nc(N[C@@H]3CCNC3)nc(Nc3ccc4c(c3)S(=O)(=O)CC4)c12 [GSK2181306A],potency estimated from few doses,"CDK16; compound concentrations: 100 nM and 1000 nM (sheet 'Samples'), CATDS: 1.11902252687631E-2",620 nM
same,potency estimated from few doses,"CHEK1; compound concentrations: 100 nM and 1000 nM (sheet 'Samples'), CATDS: 1.0862390298074001E-2",672 nM
same,potency estimated from few doses,"CSNK1D; compound concentrations: 100 nM and 1000 nM (sheet 'Samples'), CATDS: 9.27581508882039E-3",1080 nM
same,potency estimated from few doses,"MARK3; compound concentrations: 100 nM and 1000 nM (sheet 'Samples'), CATDS: 1.24991581563988E-2",470 nM
same,potency estimated from few doses,"PRKAG2; compound concentrations: 100 nM and 1000 nM (sheet 'Samples'), CATDS: 1.2141088500549201E-2",504 nM
same,potency estimated from few doses,"RPS6KA4; compound concentrations: 100 nM and 1000 nM (sheet 'Samples'), CATDS: 1.6454900639240402E-2",258 nM
same,potency estimated from few doses,"STK4; compound concentrations: 100 nM and 1000 nM (sheet 'Samples'), CATDS: 2.0109118463760199E-2",175 nM
COc1cc(Nc2nccc(-c3cnn4ncccc34)n2)cc(OC)c1 [GW801372X],potency estimated from few doses,"ATM; compound concentrations: 100 nM and 1000 nM (sheet 'Samples'), CATDS: 3.2681942140962102E-2",274 nM
same,potency estimated from few doses,CAMKK2,1750 nM
same,potency estimated from few doses,"CDK16; compound concentrations: 100 nM and 1000 nM (sheet 'Samples'), CATDS: 1.6995450779384601E-2",2320 nM
same,potency estimated from few doses,"CSNK1D; compound concentrations: 100 nM and 1000 nM (sheet 'Samples'), CATDS: 1.8156615660070499E-2",1710 nM
same,potency estimated from few doses,"MAPK10; compound concentrations: 100 nM and 1000 nM (sheet 'Samples'), CATDS: 2.5530057385415701E-2",532 nM
same,potency estimated from few doses,"MAPK9; compound concentrations: 100 nM and 1000 nM (sheet 'Samples'), CATDS: 1.8501615721313099E-2",1580 nM
same,potency estimated from few doses,"PIP4K2C; compound concentrations: 100 nM and 1000 nM (sheet 'Samples'), CATDS: 2.38914066508359E-2",648 nM
CNCC#Cc1c(F)ccc2c1/C(=C/c1[nH]ccc1OC)C(=O)N2.Cl [RO0281601-001],potency estimated from few doses,"CDK16; compound concentrations: 100 nM and 1000 nM (sheet 'Samples'), CATDS: 5.4243920353091599E-2",173 nM
same,potency estimated from few doses,"MAPK9; compound concentrations: 100 nM and 1000 nM (sheet 'Samples'), CATDS: 2.4377657095079101E-2",1310 nM
same,potency estimated from few doses,"MARK3; compound concentrations: 100 nM and 1000 nM (sheet 'Samples'), CATDS: 2.1082964771659999E-2",2280 nM
same,potency estimated from few doses,"RPS6KA4; compound concentrations: 100 nM and 1000 nM (sheet 'Samples'), CATDS: 3.0047903909945699E-2",696 nM
CC(C)Oc1ccc2c(-c3ccnc(Nc4ccc(N5CCN(C)CC5)cc4)n3)cnn2n1 [GW696155X],potency estimated from few doses,AURKA; [1],602 nM
same,potency estimated from few doses,CDK16; [1],1910 nM
same,potency estimated from few doses,MAPK10; [1],1250 nM
same,potency estimated from few doses,MAPK9; [1],1010 nM
NS(=O)(=O)c1ccc(N/N=C2\C(=O)Nc3ccc4ncccc4c32)cc1 [GW305178X],potency estimated from few doses,"STK4; compound concentrations: 100 nM and 1000 nM (sheet 'Samples'), CATDS: 4.4831401788358302E-2",1360 nM
Cl.Nc1nc(-c2ccc3c(c2)C(=Cc2cc(Br)c(O)c(Br)c2)C(=O)N3)cs1 [GW407323A],potency estimated from few doses,"CDK16; compound concentrations: 100 nM and 1000 nM (sheet 'Samples'), CATDS: 4.1043878899959203E-2",464 nM
Cc1cc(NC(=O)c2cccc(NC(=O)/C=C/CN(C)C)c2)ccc1Nc1nccc(-c2cccnc2)n1 [JNK-IN-7],potency estimated from few doses,ATM; [1],273 nM
same,potency estimated from few doses,CSNK1D; [1],1190 nM
same,potency estimated from few doses,MAPK9; [1],6.45 nM
NS(=O)(=O)c1ccc(N/N=C2\C(=O)Nc3ccc(-c4cnco4)cc32)cc1 [GW276655_KCGS],potency estimated from few doses,CDK16; [1],1880 nM
CCC(CC)(CC)n1cnc2c(N)ncnc21 [SKF-97620],potency estimated from few doses,"ATM; compound concentrations: 100 nM and 1000 nM (sheet 'Samples'), CATDS: 0.160358426493935",43.6 nM
O=C(Nc1n[nH]c2nc(-c3ccccc3O)ccc12)C1CC1 [SB-711880],potency estimated from few doses,AURKA; [1],286 nM
same,potency estimated from few doses,CHEK1; [1],967 nM
same,potency estimated from few doses,MARK3; [1],1610 nM
same,potency estimated from few doses,STK4; [1],345 nM
